Drawing on PubChem BioAssay (EPA / NIEHS), this text covers outcome and AC50 for 37 compounds.

What is called AC50 is the midpoint of the concentration-response curve, whichever way the signal moves.

Several values for one entry are separate records, joined by “and”; a condition that tells them apart may be missing. Identical values can stand only once. The source holds several records for some structures; these can differ, active in one and inactive in another. Activity calls are given as the source filed them. Rule for the calls: active = hit-call score of the fitted dose curve at least 0.9, where 1 is the maximum; inactive = score below 0.9.

A short description of the test: ATG_NFI_CIS: Attagene CIS-FACTORIAL HepG2 Assay for human Nuclear Factor I (NFI) (AID 2282989). As to conditions: HepG2 cis-regulatory reporter, NFI response element transcription; actives raise or lower the signal. Here is the method:
ATG_CIS is a cell-based, multiplexed-readout assay that uses HepG2, a human liver cell line, with measurements taken at 24 hours after chemical dosing in a 24-well plate.ATG_NFI_CIS is one of 52 assay component(s) measured or calculated from the ATG_CIS assay. It is designed to make measurements of mRNA induction, a form of inducible reporter, as detected with fluorescence intensity signals by Reverse transcription polymerase chain reaction (RT-PCR) and Capillary electrophoresis technology.Data from the assay component ATG_NFI_CIS was analyzed into 1 assay endpoint. This assay endpoint, ATG_NFI_CIS, was analyzed with bidirectional fitting relative to DMSO as the negative control and baseline of activity. Using a type of inducible reporter, measures of mRNA for gain or loss-of-signal activity can be used to understand the reporter gene at the transcription factor-level as they relate to the gene NFIA. Furthermore, this assay endpoint can be referred to as a primary readout, because this assay has produced multiple assay endpoints where this one serves a reporter gene function. To generalize the intended target to other relatable targets, this assay endpoint is annotated to the dna binding intended target family, where the subfamily is nuclear factor I.
Human liver HepG2 cells are transiently transfected with multiple reporter transcription units (MRTUs) in 6-well plates using FuGene 6 reagent (Roche; 3 ml FuGene/1 mg DNA). The MRTU constructs are regulated by a cis-regulating element (promoter). […] A major difference between the CIS and TRANS system is that in CIS activities of endogenous TFs are measured, whereas the TRANS assay evaluates changes in activities of exogenous, chimeric NR-Gal4 proteins. […] At the end of 24 hour incubation, total RNA was isolated using TriZol reagent (Invitrogen). The isolated RNA is then reverse-transcribed using oligo(dT) primer and Mo-MLV reverse transcriptase (Invitrogen) with DNAse I (Ambion) treatment for 30 min. The one-tenth of the produced cDNA was amplified by PCR using Taq DNA polymerase (Invitrogen) and two reporter sequence-specific primers. The PCR products were fluorescently labeled by primer extension with 6-arboxyfluorescein (6-FAM) 5'-labeled reporter sequence-specific primer (2 min at 95 C, 20 s at 68 C and 10 min at 72 C) and these products were digested with 5U of HpaI (New England Biolabs) for 2h at 37 C. The fragments were purified using Qiaquick PCR columns (Qiagen), analyzed on an ABI 3130xL genetic analyzer (Applied Biosystems) with peak positions identified by using a set of X-rhodamine (ROX)-labeled MapMarker1000 molecular weight standards (BioVentures). The raw capillary electrophoresis data was processed using Attagraph software (Attagene).
On to `CCc1ccc(CCOc2ccc(CC3SC(=O)NC3=O)cc2)nc1` (stereo not given), for which the call was inactive. Still for that read-out and setting: as for `COCC(C)O` (stereo not given), the entry is “inactive”; as for `CCCCC[C@H](O)CC(=O)CCc1ccc(O)c(OC)c1`, “inactive”. Consider `CCN(CC)CCNc1ccc(CNC=O)c2sc3ccc(OC)cc3c(=O)c12`, for which the concentration at half-maximal activity (AC50) is 0.843 µM (active). Regarding `O=C(/C=C/c1ccc(O)cc1)CC(=O)/C=C/c1ccc(O)cc1`, the call was inactive. For the compound `NCC(F)(F)C(F)(F)C(F)(F)C(F)(F)C(F)(F)C(F)(F)C(F)(F)F`, the result was inactive. `OCCC(F)(F)C(F)(F)C(F)(F)C(F)(F)C(F)(F)C(F)(F)F`: the AC50 is 153 µM (active) and the compound was classed as inactive. As for `CC#C[C@]1(O)CC[C@H]2[C@@H]3CCC4=CC(=O)CCC4=C3[C@@H](c3ccc(N(C)C)cc3)C[C@@]21C`, the half-maximal activity concentration (AC50) is 153 µM (active) and 64.1 µM (active) and 34.2 µM (active); the call was inactive.

Turning to `Cc1ccc(S(=O)(=O)O)c(C)c1`, the call was inactive. Consider `CN1CCN(c2ccccc2/C=C2\SCCN(c3ccc(Cl)c(Cl)c3)C2=O)CC1`, for which the compound was called inactive. Still for that read-out and setting: then `c1ccc2cc3c(ccc4ccccc43)cc2c1`, with “inactive”.

`CN1CCC[C@H]1c1cccnc1`: the compound was called inactive. Still for that read-out and setting: as for `C=C(C)C(=O)OCCC(F)(F)C(F)(F)C(F)(F)C(F)(F)C(F)(F)C(F)(F)F`, the entry is “inactive”; as for `CCCCCCCCCCCCCC[N+](C)(C)C`, “inactive”. With `COC(=O)CCCCC(=O)OC`, the compound was classed as inactive. Same read-out and setting: as for `O=C1OC2(c3ccccc31)c1cc(Br)c(O)c(Br)c1Oc1c2cc(Br)c(O)c1Br`, the entry is “inactive”; as for `OC1CCCCC1`, “inactive”; as for `O=c1c(-c2ccc(O)cc2)coc2cc(O)ccc12`, “inactive”. On the same count and under the same terms, as for `Cc1cc(C)c(O)c(C)c1`, the entry is “inactive”; as for `c1ccc2c(c1)ccc1ccccc12`, “inactive”; as for `CCCCCCCCCCCCc1ccccc1S(=O)(=O)O`, “inactive”. Still for that read-out and setting: then `FC(F)(I)C(F)(F)C(F)(F)C(F)(F)C(F)(F)C(F)(F)I`, with “inactive”; and `CC(C)(C)CC(C)(C)c1ccc(O)c(-n2nc3ccccc3n2)c1`, with “inactive”. In the case of `CC(C)(C)c1cc(C(C)(C)C)c(O)c(C(C)(C)C)c1`, the half-maximal activity concentration (AC50) is 54.2 µM (active) and the compound was called inactive.

Turning to `O=[N+]([O-])c1ccc(O)cc1`, the call was inactive. The same measure, in the same setting: as for `CCCCCCCCC(=O)O`, the entry is “inactive”; as for `CCCCOCCO`, “inactive”; as for `CCc1nn(C2CCCCC2)c2cc(C3(C#N)CCC(C(=O)O)CC3)ccc12` (stereo not given), “inactive”. The same measure, in the same setting: as for `CN(C)C=O`, the entry is “inactive”; as for `Oc1cccc(O)c1`, “inactive”. The same measure, in the same setting: then `CCCCCCCCCCCCN1CCCC1=O`, with “inactive”; and `CCCOC(=O)c1ccc(O)cc1`, with “inactive”. For the compound `Nc1cccc2c(N)cccc12`, the outcome was inactive. Still for that read-out and setting: then `CCOC(=O)CC(O)(CC(=O)OCC)C(=O)OCC`, with “inactive”; and `OC1CCC(C2CCCCC2)CC1` (stereo not given), with “inactive”. Consider `COCC(C)OCC(C)O` (stereo not given), for which the outcome was inactive. Consider `CC[C@H](C)[C@@H](C(=O)O)n1sc2ccccc2c1=O`, for which the result was inactive.
